Molecules are shown by their SMILES. For some of these results: Entries with a potency or affinity are not part of this list.

What all share (parameters): scale not given: direction of the effect not stated beside the values
The target in experiment [1] is Protein translocase subunit SecA (Escherichia coli (strain K12)) (UniProt P10408). The experiment in a line: Assay to Identify E. coli SecA ATPase Inhibitors. It counts as functional. The following applies: 30 µM.
Experiment [2] deals with T1, Ubiquitin-activating enzyme e1, putative (Leishmania donovani (strain BPK282A1)) (UniProt E9BSI1).
T1 sequence (whole entry): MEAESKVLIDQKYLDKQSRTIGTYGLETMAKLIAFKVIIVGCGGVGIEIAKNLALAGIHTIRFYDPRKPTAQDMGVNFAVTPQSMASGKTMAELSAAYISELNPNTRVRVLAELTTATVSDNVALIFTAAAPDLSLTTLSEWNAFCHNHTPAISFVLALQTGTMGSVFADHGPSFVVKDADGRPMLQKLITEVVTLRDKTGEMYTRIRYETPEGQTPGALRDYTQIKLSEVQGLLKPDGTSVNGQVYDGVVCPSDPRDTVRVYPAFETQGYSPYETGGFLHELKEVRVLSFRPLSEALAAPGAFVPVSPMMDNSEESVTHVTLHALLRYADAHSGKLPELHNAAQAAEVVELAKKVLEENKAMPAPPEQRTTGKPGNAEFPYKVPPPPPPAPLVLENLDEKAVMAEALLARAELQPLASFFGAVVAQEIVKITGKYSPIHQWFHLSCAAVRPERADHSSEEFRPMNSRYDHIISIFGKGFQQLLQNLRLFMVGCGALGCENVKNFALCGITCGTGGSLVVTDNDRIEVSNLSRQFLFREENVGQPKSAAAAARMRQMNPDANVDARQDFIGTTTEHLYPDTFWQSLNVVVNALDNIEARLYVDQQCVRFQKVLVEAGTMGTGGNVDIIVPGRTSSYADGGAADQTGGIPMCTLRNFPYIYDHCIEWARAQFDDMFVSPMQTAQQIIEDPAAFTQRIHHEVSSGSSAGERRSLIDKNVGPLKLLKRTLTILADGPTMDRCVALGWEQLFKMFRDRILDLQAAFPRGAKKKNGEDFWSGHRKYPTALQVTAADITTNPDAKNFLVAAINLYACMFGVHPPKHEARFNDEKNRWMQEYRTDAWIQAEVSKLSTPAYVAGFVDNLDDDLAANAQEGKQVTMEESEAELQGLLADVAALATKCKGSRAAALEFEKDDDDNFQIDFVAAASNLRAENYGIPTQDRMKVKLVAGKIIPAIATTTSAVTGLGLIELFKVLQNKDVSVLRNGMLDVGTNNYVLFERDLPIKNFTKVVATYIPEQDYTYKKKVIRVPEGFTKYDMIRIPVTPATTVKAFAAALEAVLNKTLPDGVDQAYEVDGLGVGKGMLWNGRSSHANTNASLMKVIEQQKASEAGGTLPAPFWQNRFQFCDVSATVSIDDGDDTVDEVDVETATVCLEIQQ
The experiment in a line: Leishmania donovani Ubiquitin Activating Enzyme (LdE1). It counts as functional. The conditions noted are these: 30 µM.

Experiment [3] has as its target AMP-activated protein kinase, AMPK (Homo sapiens) (UniProt P54646+O43741+P54619+Q9UGJ0+Q9Y478+Q13131+Q9UGI9). The experiment can be described thus: AMP-dependent Kinase enzyme assay. An in vitro enzyme assay that detects ADP turnover that is directly proportional to AMPK activity. This uses naive AMPK that is activated during the assay with MK-8722. In kind it is functional. The following applies: 30 µM.

In experiment [4] the target is Sialic acid-binding Ig-like lectin 9 (Homo sapiens) (UniProt Q9Y336). The experiment in a line: Hs-Siglec9 ALPHAscreen SOP 20170721. The following applies: 10 µM.
Experiment [5] concerns Trypanosoma cruzi. The experiment can be described thus: Trypanosoma cruzi phosphomannomutase and mannose-1-phosphate guanylyltransferase assay. It counts as functional. The following applies: 10 µM.
Experiment [6] has as its target T2, Arginase-2, mitochondrial (Homo sapiens) (UniProt P78540).
T2 sequence (whole entry): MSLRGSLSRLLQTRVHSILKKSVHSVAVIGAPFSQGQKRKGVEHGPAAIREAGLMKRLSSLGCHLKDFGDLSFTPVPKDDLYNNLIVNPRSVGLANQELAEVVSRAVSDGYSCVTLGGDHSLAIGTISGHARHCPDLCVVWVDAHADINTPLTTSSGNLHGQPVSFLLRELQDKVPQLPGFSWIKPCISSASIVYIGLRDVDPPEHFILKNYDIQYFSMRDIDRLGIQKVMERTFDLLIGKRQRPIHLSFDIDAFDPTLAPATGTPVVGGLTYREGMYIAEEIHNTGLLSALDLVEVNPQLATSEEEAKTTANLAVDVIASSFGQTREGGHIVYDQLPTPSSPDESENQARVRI
The experiment in a line: in vitro enzyme assay to detect the production of urea directly proportional to the activity of Arginase II. Note: in the data most compounds retested in dose-response had high values. It counts as functional. The conditions noted are these: 33.3 µM.

Experiment [7] has as its target T3, Proteasome subunit beta (Trypanosoma cruzi) (UniProt O96673).
T3 sequence (whole entry): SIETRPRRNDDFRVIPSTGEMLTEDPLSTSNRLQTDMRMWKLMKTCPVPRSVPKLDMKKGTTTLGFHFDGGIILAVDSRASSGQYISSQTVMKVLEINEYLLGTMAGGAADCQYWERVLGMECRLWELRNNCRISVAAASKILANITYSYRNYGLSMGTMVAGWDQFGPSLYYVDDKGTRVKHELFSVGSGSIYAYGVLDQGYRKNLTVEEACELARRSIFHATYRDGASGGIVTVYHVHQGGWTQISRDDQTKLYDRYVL
The experiment in a line: Trypanosoma cruzi proteasome chymotrypsin-like activity (TcProtChymo) assay. Note: in the data most compounds retested in dose-response had high values. It counts as functional. The conditions noted are these: 9.37 µM.

The species named for experiment [8] is Homo sapiens. The experiment can be described thus: To identify inhibition of the IFN signalling (Jak-Stat) pathway via expression of an eGFP reporter gene under the control of an IFN-stimulated response element (ISRE) containing MxA promoter. In kind it is functional. The following applies: 30 µM. For orientation: A reporter such as luciferase makes a cellular process visible.

For experiment [9], the target named is T4, Tyrosyl-tRNA synthetase, putative (Trypanosoma cruzi (strain CL Brener)) (UniProt Q4DSP6).
T4 sequence (whole entry): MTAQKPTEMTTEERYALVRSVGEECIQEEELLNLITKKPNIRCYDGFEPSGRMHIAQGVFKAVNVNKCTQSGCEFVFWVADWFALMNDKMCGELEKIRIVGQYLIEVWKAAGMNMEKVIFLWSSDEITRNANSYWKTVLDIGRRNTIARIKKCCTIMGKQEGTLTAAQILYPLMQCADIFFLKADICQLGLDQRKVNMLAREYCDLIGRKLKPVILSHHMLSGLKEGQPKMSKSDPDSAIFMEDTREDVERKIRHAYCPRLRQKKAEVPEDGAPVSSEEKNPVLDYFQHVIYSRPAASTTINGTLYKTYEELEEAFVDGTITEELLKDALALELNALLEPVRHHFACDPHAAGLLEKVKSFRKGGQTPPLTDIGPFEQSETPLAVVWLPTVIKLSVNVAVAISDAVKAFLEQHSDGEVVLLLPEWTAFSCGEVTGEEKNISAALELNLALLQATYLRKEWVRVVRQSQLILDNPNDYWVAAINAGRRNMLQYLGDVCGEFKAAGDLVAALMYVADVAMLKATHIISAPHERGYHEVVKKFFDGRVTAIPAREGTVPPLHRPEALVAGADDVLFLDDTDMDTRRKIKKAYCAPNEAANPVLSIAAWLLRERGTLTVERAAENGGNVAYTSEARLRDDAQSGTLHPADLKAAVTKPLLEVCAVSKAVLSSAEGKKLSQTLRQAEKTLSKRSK
The experiment can be described thus: Trypanosoma cruzi tyrosyl tRNA synthetase (TcYRS) _High Tyrosine SOP. Note: in the data most compounds retested in dose-response had high values. It counts as functional. The following applies: 30 µM.

Experiment [10] has as its target T4, Tyrosyl-tRNA synthetase, putative (Trypanosoma cruzi (strain CL Brener)). The experiment in a line: Trypanosoma cruzi tyrosyl tRNA synthetase (TcYRS) SOP. In kind it is functional. The following applies: 30 µM.
The target of experiment [11] is Chromo domain-containing protein 1 (Saccharomyces cerevisiae (strain ATCC 204508 / S288c) (Baker's yeast)) (UniProt P32657). The experiment in a line: ScCHD-1 Enzyme Inhibition Assay. Note: in the data most compounds retested in dose-response had high values. It counts as functional. The following applies: 30 µM.
Chain of Chromo domain-containing protein 1 (Saccharomyces cerevisiae (strain ATCC 204508 / S288c) (Baker's yeast)) (P32657 whole entry, the tested form may be a part): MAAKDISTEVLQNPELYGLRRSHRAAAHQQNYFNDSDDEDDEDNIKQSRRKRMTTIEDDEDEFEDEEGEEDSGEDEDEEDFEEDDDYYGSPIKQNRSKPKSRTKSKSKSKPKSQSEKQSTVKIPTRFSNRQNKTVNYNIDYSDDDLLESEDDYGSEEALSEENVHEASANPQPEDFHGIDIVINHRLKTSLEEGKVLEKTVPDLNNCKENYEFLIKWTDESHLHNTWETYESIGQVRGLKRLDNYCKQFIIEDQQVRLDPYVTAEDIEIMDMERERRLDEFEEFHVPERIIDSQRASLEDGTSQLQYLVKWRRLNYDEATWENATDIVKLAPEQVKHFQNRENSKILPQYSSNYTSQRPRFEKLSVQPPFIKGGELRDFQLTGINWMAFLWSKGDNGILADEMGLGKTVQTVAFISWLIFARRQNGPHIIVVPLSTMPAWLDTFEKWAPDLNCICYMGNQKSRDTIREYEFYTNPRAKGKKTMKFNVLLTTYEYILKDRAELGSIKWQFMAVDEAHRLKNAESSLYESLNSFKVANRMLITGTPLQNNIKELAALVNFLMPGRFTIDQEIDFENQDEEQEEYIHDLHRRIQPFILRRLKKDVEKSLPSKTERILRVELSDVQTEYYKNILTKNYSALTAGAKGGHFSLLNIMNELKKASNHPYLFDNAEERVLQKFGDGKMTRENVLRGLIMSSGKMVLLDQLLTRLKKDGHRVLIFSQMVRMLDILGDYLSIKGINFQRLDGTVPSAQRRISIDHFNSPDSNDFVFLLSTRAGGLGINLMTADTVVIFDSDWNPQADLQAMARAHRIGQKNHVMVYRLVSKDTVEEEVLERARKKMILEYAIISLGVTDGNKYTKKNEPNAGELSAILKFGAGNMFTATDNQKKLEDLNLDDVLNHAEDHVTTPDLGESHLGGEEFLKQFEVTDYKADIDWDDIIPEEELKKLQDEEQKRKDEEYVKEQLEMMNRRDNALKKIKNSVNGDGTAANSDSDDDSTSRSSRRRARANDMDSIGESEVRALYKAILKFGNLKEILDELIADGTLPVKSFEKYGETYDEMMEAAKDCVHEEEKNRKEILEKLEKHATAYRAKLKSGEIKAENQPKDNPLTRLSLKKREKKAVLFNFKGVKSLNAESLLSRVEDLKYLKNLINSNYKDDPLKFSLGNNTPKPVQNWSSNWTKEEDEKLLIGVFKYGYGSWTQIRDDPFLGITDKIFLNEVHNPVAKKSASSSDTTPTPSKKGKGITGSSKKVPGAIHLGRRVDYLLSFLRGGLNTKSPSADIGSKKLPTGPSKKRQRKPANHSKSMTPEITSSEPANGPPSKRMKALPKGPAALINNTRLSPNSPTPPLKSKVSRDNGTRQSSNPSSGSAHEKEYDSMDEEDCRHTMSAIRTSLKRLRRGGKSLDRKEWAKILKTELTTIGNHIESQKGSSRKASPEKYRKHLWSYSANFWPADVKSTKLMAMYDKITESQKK

Chain of Sialic acid-binding Ig-like lectin 9 (Homo sapiens) (Q9Y336 whole entry): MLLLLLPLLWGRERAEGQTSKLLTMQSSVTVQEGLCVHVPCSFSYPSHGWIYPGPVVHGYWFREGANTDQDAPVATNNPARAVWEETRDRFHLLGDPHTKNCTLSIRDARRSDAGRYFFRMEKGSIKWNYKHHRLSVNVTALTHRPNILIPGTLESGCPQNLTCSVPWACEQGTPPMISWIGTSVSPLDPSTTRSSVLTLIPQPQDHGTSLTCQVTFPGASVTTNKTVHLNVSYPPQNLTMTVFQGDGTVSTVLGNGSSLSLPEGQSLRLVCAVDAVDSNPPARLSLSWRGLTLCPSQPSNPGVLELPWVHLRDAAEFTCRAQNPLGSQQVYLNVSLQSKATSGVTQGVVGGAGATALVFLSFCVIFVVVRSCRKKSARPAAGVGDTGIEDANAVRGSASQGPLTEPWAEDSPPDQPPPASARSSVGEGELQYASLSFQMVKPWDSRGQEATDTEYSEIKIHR
Chain of Protein translocase subunit SecA (Escherichia coli (strain K12)) (P10408 whole entry): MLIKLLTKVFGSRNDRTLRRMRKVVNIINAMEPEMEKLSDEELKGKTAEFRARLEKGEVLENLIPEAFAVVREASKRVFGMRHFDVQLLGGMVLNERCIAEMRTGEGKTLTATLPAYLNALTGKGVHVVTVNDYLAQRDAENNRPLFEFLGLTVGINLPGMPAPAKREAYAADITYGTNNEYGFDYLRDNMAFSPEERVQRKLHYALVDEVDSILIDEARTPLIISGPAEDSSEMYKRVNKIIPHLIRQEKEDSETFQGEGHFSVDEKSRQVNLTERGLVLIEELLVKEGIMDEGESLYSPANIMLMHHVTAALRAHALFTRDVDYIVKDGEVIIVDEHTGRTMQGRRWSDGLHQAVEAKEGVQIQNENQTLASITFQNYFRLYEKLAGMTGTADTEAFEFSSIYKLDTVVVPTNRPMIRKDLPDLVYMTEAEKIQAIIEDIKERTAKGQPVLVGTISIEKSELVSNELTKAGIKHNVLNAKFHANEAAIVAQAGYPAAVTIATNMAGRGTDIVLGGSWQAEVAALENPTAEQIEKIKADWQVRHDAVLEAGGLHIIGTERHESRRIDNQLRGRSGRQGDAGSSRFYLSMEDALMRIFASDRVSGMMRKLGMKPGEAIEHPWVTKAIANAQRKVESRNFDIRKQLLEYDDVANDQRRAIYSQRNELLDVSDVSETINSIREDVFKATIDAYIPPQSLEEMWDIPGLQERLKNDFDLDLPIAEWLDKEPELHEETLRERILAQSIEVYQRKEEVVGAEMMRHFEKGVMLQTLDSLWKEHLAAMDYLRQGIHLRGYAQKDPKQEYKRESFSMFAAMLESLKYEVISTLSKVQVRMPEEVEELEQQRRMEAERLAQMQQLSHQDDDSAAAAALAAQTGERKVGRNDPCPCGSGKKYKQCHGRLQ

`CC(C)C(NC(=O)NCC1(CO)CC1)c1nnc2n1CCC2` (stereo unspecified): the Percent Effect in experiment [1] was -7.18%; in [2] it was 13.5%; in experiment [3] it was 2.82%; in [4], 15.2%; in [5], 2.54%; in experiment [6] it was 4.58%. Also, the Percent Effect in [7] is 11.2%; in [8], 10.4%; in [9], 7.92%; in [10] it was 11%; in experiment [11], -9.98%.
As for `Cn1cnc2c1CCN(Cc1nc(-c3ccsc3)no1)C2`, the Percent Effect is -6.98% in experiment [1]; 18.9% in experiment [2]; -7.09% in experiment [3]; 15.8% in [4]; 10.7% in [5]; -3.14% in experiment [6]. Also, the Percent Effect in experiment [7] was 5.57%; in experiment [8], 2.25%; in [9] it was 7.92%; in experiment [10], 25.6%; in experiment [11] it was -9.67%.
With `Cc1nc(N2CCCC2)ncc1-c1cc(O)nc(N2CCCC2)n1`, the Percent Effect in experiment [1] was -4.52%; in experiment [2], -1.33%; in experiment [3] it was 4.03%; in [4], 6.18%; in [5] it was -4.13%; in [6], -2.64%. Further, the Percent Effect in [7] is 7.76%; in [8] it was -0.506%; in [9] it was 2.12%; in experiment [10], 0%; in [11], -1.52%.
Turning to `Cc1noc(CN2CCC(c3ccnn3CCO)CC2)n1`, the Percent Effect in [1] is -3.55%; in experiment [2], 12.7%; in [3], -1.18%; in experiment [4], -2.56%; in experiment [5], 8.59%; in experiment [6], -0.76%. For the same compound, the Percent Effect in experiment [7] was 8.76%; in [8], 4.82%; in [9], 6.4%; in experiment [10], 16.5%; in experiment [11] it was -6.79%.
Regarding `CCN(CC)Cc1cn2c(n1)CN(C(=O)c1cc(C)on1)CC2`, the Percent Effect is -2.81% in [1]; 16.2% in [2]; 5.86% in [3]; -5.08% in [4]; -4.01% in [5]; 9.24% in [6]. Also, the Percent Effect in experiment [7] is 23.2%; in experiment [8], -1.45%; in [9], 2.16%; in experiment [10] it was 10.3%; in experiment [11], -0.746%.
Regarding `CNC(=O)[C@H]1CCS(=O)(=O)[C@@H]2CN(Cc3ccc(OC)cc3)C[C@H]12`, the Percent Effect in experiment [1] stood at 0.0608%; in experiment [2], 2.7%; in experiment [3], 3.94%; in experiment [4], 2.93%; in [5], 2.34%; in [6] it was 35.4%. The Percent Effect is -0.592% in experiment [7]; 2.35% in [8]; 82.2% in experiment [9]; 6.1% in [10]; 2.99% in experiment [11].
Turning to `Cn1ccc(C(=O)NC2CCN(c3ncccn3)CC2)cc1=O`, the Percent Effect is -2.08% in experiment [1]; 13.5% in experiment [2]; -7.39% in experiment [3]; 7.92% in experiment [4]; -0.0943% in experiment [5]; 0.401% in experiment [6]. Moreover, the Percent Effect in [7] is 9.73%; in [8] it was 5.6%; in [9], 1.48%; in experiment [10] it was 11.1%; in experiment [11] it was -9.93%.
As to `CN(Cc1nnc2n1CCC2)C(=O)NCCc1ccc2c(c1)OCO2`, the Percent Effect in [1] was -3.06%; in experiment [2], 21.6%; in experiment [3] it was -5.22%; in experiment [4], -0.223%; in experiment [5], -5.38%; in experiment [6], -2.4%. The Percent Effect was 10.6% in [7]; 18.3% in experiment [8]; 7.39% in [9]; 16.1% in [10]; -6.24% in [11].
Take `O=C1OCCN1CCc1nc(-c2cc3c4c(c2)CC(=O)N4CCC3)cs1`: the Percent Effect in experiment [1] is -8.45%; in [2], 0%; in experiment [3], 4.43%; in [4], -2.26%; in experiment [5], -7.87%; in [6], -0.712%. In addition, the Percent Effect in [7] is 9.97%; in experiment [8] it was 47.2%; in experiment [9], 0.971%; in experiment [10] it was 0%; in [11], -5.4%.
With `N#Cc1ccc(C2CC(=O)Nc3c2cnn3C2CCCC2)cc1` (stereo unspecified), the Percent Effect is -3.53% in [1]; 13.3% in experiment [2]; 0.53% in experiment [3]; 17.4% in experiment [4]; 4.77% in [5]; 19.3% in [6]. The Percent Effect in experiment [7] was 3.66%; in experiment [8] it was 6.86%; in [9], 1.64%; in [10] it was 8.64%; in [11], -14.9%.
Take `CN(Cc1nc(-c2ccco2)no1)C1CCCN(c2cccnn2)C1` (stereo unspecified): the Percent Effect is -1.52% in experiment [1]; 20.2% in experiment [2]; -5.85% in [3]; -5.93% in experiment [4]; 2.17% in experiment [5]; 1.14% in experiment [6]. Moreover, the Percent Effect in experiment [7] was 16.1%; in experiment [8], 11.9%; in [9], 6.4%; in experiment [10], 21.5%; in experiment [11], -10.1%.

These data come from ChEMBL document CHEMBL3988442, “University of Dundee, Small-Polar-MMV Screening Library” (2021).
